From the supplement of paper PMC4466140

Target: CaNbp2
Experiment: SPOT peptide array binding signal intensity (averaged, normalized) (arbitrary units (background-subtracted, floor 0; scale differs between SH3 domains)); higher = stronger binding of the SH3 domain to the peptide
Outline: (§1)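 Four yeast species supplied the SH3 domains, which were expressed as GST fusions in E. coli BL21(DE3) and purified on glutathione Sepharose. Incubation with cellulose membranes carrying synthetic 15-mer peptides, cysteines exchanged for serines, ran overnight at 4°C at 10 μg/ml in TBS-based blocking buffer. Binding signal is reported as normalized, background-subtracted spot intensity averaged over replicates, in arbitrary units not shared between domains.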

Binder | SPOT peptide array binding signal intensity
GTIARPLFLVVLFFI | 600

Target: CaRvs167
Experiment: as above
Outline: as §1

Binder | SPOT peptide array binding signal intensity
GTIARPLFLVVLFFI | 49

Target: CaRvs167-3
Experiment: as above
Outline: as §1

Binder | SPOT peptide array binding signal intensity
GTIARPLFLVVLFFI | 17

Target: CaSho1
Experiment: as above
Outline: as §1

Binder | SPOT peptide array binding signal intensity
GTIARPLFLVVLFFI | 730

Target: CaSla1-D1-D2
Experiment: as above
Outline: as §1

Binder | SPOT peptide array binding signal intensity
GTIARPLFLVVLFFI | ≤ 0

Target: CaSla1-D3
Experiment: as above
Outline: as §1

Binder | SPOT peptide array binding signal intensity
GTIARPLFLVVLFFI | 5.75

Target: ScAbp1
Experiment: as above
Outline: as §1

Binder | SPOT peptide array binding signal intensity
GTIARPLFLVVLFFI | 3

Target: ScBbc1
Experiment: as above
Outline: as §1

Binder | SPOT peptide array binding signal intensity
GTIARPLFLVVLFFI | ≤ 0

Target: ScBem1-D1
Experiment: as above
Outline: as §1

Binder | SPOT peptide array binding signal intensity
GTIARPLFLVVLFFI | 1

Target: ScBzz1-D1
Experiment: as above
Outline: as §1

Binder | SPOT peptide array binding signal intensity
GTIARPLFLVVLFFI | 40

Target: ScBzz1-D2
Experiment: as above
Outline: as §1

Binder | SPOT peptide array binding signal intensity
GTIARPLFLVVLFFI | 37.5

Target: ScCyk3
Experiment: as above
Outline: as §1

Binder | SPOT peptide array binding signal intensity
GTIARPLFLVVLFFI | 50

Target: ScFus1
Experiment: as above
Outline: as §1

Binder | SPOT peptide array binding signal intensity
GTIARPLFLVVLFFI | 2030

Target: ScHof1
Experiment: as above
Outline: as §1

Binder | SPOT peptide array binding signal intensity
GTIARPLFLVVLFFI | ≤ 0

Target: ScHse1
Experiment: as above
Outline: as §1

Binder | SPOT peptide array binding signal intensity
GTIARPLFLVVLFFI | 472

Target: ScLsb1
Experiment: as above
Outline: as §1

Binder | SPOT peptide array binding signal intensity
GTIARPLFLVVLFFI | ≤ 0

Target: ScLsb2
Experiment: as above
Outline: as §1

Binder | SPOT peptide array binding signal intensity
GTIARPLFLVVLFFI | ≤ 0

Target: ScLsb3
Experiment: as above
Outline: as §1

Binder | SPOT peptide array binding signal intensity
GTIARPLFLVVLFFI | ≤ 0

Target: ScLsb4
Experiment: as above
Outline: as §1

Binder | SPOT peptide array binding signal intensity
GTIARPLFLVVLFFI | ≤ 0

Target: ScMyo3
Experiment: as above
Outline: as §1

Binder | SPOT peptide array binding signal intensity
GTIARPLFLVVLFFI | ≤ 0

Target: ScMyo5
Experiment: as above
Outline: as §1

Binder | SPOT peptide array binding signal intensity
GTIARPLFLVVLFFI | 1

Target: ScNbp2
Experiment: as above
Outline: as §1

Binder | SPOT peptide array binding signal intensity
GTIARPLFLVVLFFI | 78.5

Target: ScPex13
Experiment: as above
Outline: as §1

Binder | SPOT peptide array binding signal intensity
GTIARPLFLVVLFFI | ≤ 0

Target: ScRvs167
Experiment: as above
Outline: as §1

Binder | SPOT peptide array binding signal intensity
GTIARPLFLVVLFFI | 1.67

Target: ScSho1
Experiment: as above
Outline: as §1

Binder | SPOT peptide array binding signal intensity
GTIARPLFLVVLFFI | 1050

Target: ScSla1-D1-D2
Experiment: as above
Outline: as §1

Binder | SPOT peptide array binding signal intensity
GTIARPLFLVVLFFI | ≤ 0

Target: ScSla1-D3
Experiment: as above
Outline: as §1

Binder | SPOT peptide array binding signal intensity
GTIARPLFLVVLFFI | 1

Target: SpAbp1-D1
Experiment: as above
Outline: as §1

Binder | SPOT peptide array binding signal intensity
GTIARPLFLVVLFFI | 3.5

Target: SpBbc1
Experiment: as above
Outline: as §1

Binder | SPOT peptide array binding signal intensity
GTIARPLFLVVLFFI | 2

Target: SpBzz1-D1
Experiment: as above
Outline: as §1

Binder | SPOT peptide array binding signal intensity
GTIARPLFLVVLFFI | 111

Target: SpBzz1-D2
Experiment: as above
Outline: as §1

Binder | SPOT peptide array binding signal intensity
GTIARPLFLVVLFFI | ≤ 0

Target: SpCyk3
Experiment: as above
Outline: as §1

Binder | SPOT peptide array binding signal intensity
GTIARPLFLVVLFFI | 24

Target: SpHof1
Experiment: as above
Outline: as §1

Binder | SPOT peptide array binding signal intensity
GTIARPLFLVVLFFI | 45

Target: SpHof1-2
Experiment: as above
Outline: as §1

Binder | SPOT peptide array binding signal intensity
GTIARPLFLVVLFFI | 22.5

Target: SpHof1-3
Experiment: as above
Outline: as §1

Binder | SPOT peptide array binding signal intensity
GTIARPLFLVVLFFI | 637

Target: SpHse1
Experiment: as above
Outline: as §1

Binder | SPOT peptide array binding signal intensity
GTIARPLFLVVLFFI | 1630

Target: SpLsb1
Experiment: as above
Outline: as §1

Binder | SPOT peptide array binding signal intensity
GTIARPLFLVVLFFI | ≤ 0

Target: SpLsb4
Experiment: as above
Outline: as §1

Binder | SPOT peptide array binding signal intensity
GTIARPLFLVVLFFI | ≤ 0

Target: SpMyo1
Experiment: as above
Outline: as §1

Binder | SPOT peptide array binding signal intensity
GTIARPLFLVVLFFI | 4.25

Target: SpNbp2
Experiment: as above
Outline: as §1

Binder | SPOT peptide array binding signal intensity
GTIARPLFLVVLFFI | 160

Target: SpPex13
Experiment: as above
Outline: as §1

Binder | SPOT peptide array binding signal intensity
GTIARPLFLVVLFFI | 1

Target: SpRvs167
Experiment: as above
Outline: as §1

Binder | SPOT peptide array binding signal intensity
GTIARPLFLVVLFFI | ≤ 0

Target: SpSla1-D1-D2
Experiment: as above
Outline: as §1

Binder | SPOT peptide array binding signal intensity
GTIARPLFLVVLFFI | 1

Target: SpSla1-D3
Experiment: as above
Outline: as §1

Binder | SPOT peptide array binding signal intensity
GTIARPLFLVVLFFI | ≤ 0
